Here are results for twelve molecules from PubChem BioAssay.

The nature of experiment [1]: growth inhibition of DIPG glioma cells, dose response, cell-based, SU-DIPG-XVII, MIPE5.0, CellTiter-Glo, qHTS (AID 1347060; cut-off not given, nearly all actives have AC50 up to about 26 µM;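 for AC50: cells exposed to compound for 48 hours before viability readout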). Particulars: SU-DIPG-XVII viability, CellTiter-Glo ATP luminescence. Background: In ATP-based viability assays light output follows the ATP content of the culture.
Experiment [2] can be described thus: JHH-DIPG-1 glioma cell viability, MIPE5.0 library, CellTiter-Glo luminescence, qHTS (AID 1347067; cut-off not given, nearly all actives have AC50 up to about 26 µM;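 note: cells exposed to compound for 48 hours before readout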). Particulars: JHH-DIPG-1 glioma viability, CellTiter-Glo ATP luminescence.
Experiment [3] in a line: sensitizers of A549 cells to miR-34 induction, primary screen, imaging, A549 dox-inducible miR-34, nuclei and caspase counts (AID 1347080;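 active = compounds whose cell count with miR-34 switched on is under 0.7 times the count with it off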). Particulars: A549 miR-34 inducible, Hoechst nuclei count, 48 h.
A short description of experiment [4]: modifiers of HSF1 nuclear foci, imaging, Selleck Cancer Library (AID 1347162; in the data active = plate-normalised HSF1 focus index below about 0.46). Particulars: human cells, at 10 µM; SSMD: measured here: HSF1 foci SSMD mean; cell count: measured here: cell number; plate-normalised HSF1 focus index: stronger effect = lower value.
The nature of experiment [5]: survival rescue of mitochondrial mutant cells in low glucose, primary screen, MELAS cybrids, Rieske KO mouse fibroblasts, CellTiter-Glo (AID 1508586;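 active = mean z-score across replicates of 1.96 or higher in either the MELAS or the Rieske mutant cell line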;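 note: z relative to plate mean and SD of compound and empty wells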).
A short description of experiment [6]: ovarian cancer cell viability with rucaparib, profiling panel, oncology-focused library, rucaparib conditional (AID 1508598). Particulars: patient-derived ovarian cancer cells, CellTiter-Glo viability, 144 h, stronger effect = lower value.
Experiment [7] is described as follows: SU-DIPG-XXV glioma cell viability, MIPE5.0 library, qHTS (AID 1347068; cut-off not given, nearly all actives have IC50 up to about 30 µM;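 for IC50: cells exposed to compound for 48 hours before viability readout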). In general terms: qHTS replaces the single test concentration by a dilution series.

SMILES strings stand for the structures. Records with an inconclusive call do not appear. Active and inactive are the calls of the source.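 Rule for the calls, unless noted: active = normalized viability below 100% at a tested concentration; inactive = the rest.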

What is called viability is a read-out of living cells in per cent, often relative to untreated cells. As to `Cc1cccc(-c2nn3c(c2-c2ccnc4ccc(C(N)=O)cc24)CCC3)n1`, the molecule was called inactive in experiment [1] and in experiment [2]. Besides, the fold change in experiment [3] (stronger effect = lower value, cell number ratio, induced over uninduced) is 0.932 (inactive); in experiment [3] (measured here: relative caspase fold change +Dox/-Dox), 0.899. The cell count in experiment [3] (measured here: total cells with miR-34 induction, stronger effect = lower value) is 8480; in experiment [3] (measured here: total cells without miR-34 induction) it was 9100; in experiment [4], 6630. The molecule further came in with an SSMD in experiment [4] of 1.55. Besides, in experiment [4], the plate-normalised HSF1 focus index is 1.08 (inactive). For the same molecule, the z-score in experiment [5] (MELAS cybrid survival, CellTiter-Glo 48 h, stronger effect = higher value) was -0.309 (inactive); in experiment [5] (Rieske KO mouse fibroblast survival, CellTiter-Glo 72 h), 1.2. In addition, the viability was 110% (inactive) in experiment [6] (at 0.000305 µM, OCI-C5x cells, with rucaparib 10 µM, 100% = cells with rucaparib alone); 130% (inactive) in experiment [6] (at 0.000305 µM, OCI-C5x cells, without rucaparib); 102% (inactive) in experiment [6] (at 0.000305 µM, OCI-P5x cells, with rucaparib 20 µM, 100% = cells with rucaparib alone); 110% (inactive) in experiment [6] (at 0.000305 µM, OCI-P5x cells, without rucaparib); 110% (inactive) in experiment [6] (at 0.00122 µM, OCI-C5x cells, with rucaparib 10 µM, 100% = cells with rucaparib alone); 133% (inactive) in experiment [6] (at 0.00122 µM, OCI-C5x cells, without rucaparib). The viability in experiment [6] (at 0.00122 µM, OCI-P5x cells, with rucaparib 20 µM, 100% = cells with rucaparib alone) is 102% (inactive); in experiment [6] (at 0.00122 µM, OCI-P5x cells, without rucaparib), 108% (inactive); in experiment [6] (at 0.00488 µM, OCI-C5x cells, with rucaparib 10 µM, 100% = cells with rucaparib alone), 110% (inactive); in experiment [6] (at 0.00488 µM, OCI-C5x cells, without rucaparib), 128% (inactive); in experiment [6] (at 0.00488 µM, OCI-P5x cells, with rucaparib 20 µM, 100% = cells with rucaparib alone), 99.7% (active); in experiment [6] (at 0.00488 µM, OCI-P5x cells, without rucaparib) it was 112% (inactive). Besides, the viability is 113% (inactive) in experiment [6] (at 0.0195 µM, OCI-C5x cells, with rucaparib 10 µM, 100% = cells with rucaparib alone); 136% (inactive) in experiment [6] (at 0.0195 µM, OCI-C5x cells, without rucaparib); 105% (inactive) in experiment [6] (at 0.0195 µM, OCI-P5x cells, with rucaparib 20 µM, 100% = cells with rucaparib alone); 110% (inactive) in experiment [6] (at 0.0195 µM, OCI-P5x cells, without rucaparib); 109% (inactive) in experiment [6] (at 0.0781 µM, OCI-C5x cells, with rucaparib 10 µM, 100% = cells with rucaparib alone); 127% (inactive) in experiment [6] (at 0.0781 µM, OCI-C5x cells, without rucaparib). Further, the viability in experiment [6] (at 0.0781 µM, OCI-P5x cells, with rucaparib 20 µM, 100% = cells with rucaparib alone) is 110% (inactive); in experiment [6] (at 0.0781 µM, OCI-P5x cells, without rucaparib), 116% (inactive); in experiment [6] (at 0.313 µM, OCI-C5x cells, with rucaparib 10 µM, 100% = cells with rucaparib alone), 114% (inactive); in experiment [6] (at 0.313 µM, OCI-C5x cells, without rucaparib) it was 137% (inactive); in experiment [6] (at 0.313 µM, OCI-P5x cells, with rucaparib 20 µM, 100% = cells with rucaparib alone), 113% (inactive); in experiment [6] (at 0.313 µM, OCI-P5x cells, without rucaparib), 114% (inactive). Besides, the viability in experiment [6] (at 1.25 µM, OCI-C5x cells, with rucaparib 10 µM, 100% = cells with rucaparib alone) is 111% (inactive); in experiment [6] (at 1.25 µM, OCI-C5x cells, without rucaparib), 135% (inactive); in experiment [6] (at 1.25 µM, OCI-P5x cells, with rucaparib 20 µM, 100% = cells with rucaparib alone), 112% (inactive); in experiment [6] (at 1.25 µM, OCI-P5x cells, without rucaparib) it was 118% (inactive); in experiment [6] (at 5 µM, OCI-C5x cells, with rucaparib 10 µM, 100% = cells with rucaparib alone), 131% (inactive); in experiment [6] (at 5 µM, OCI-C5x cells, without rucaparib) it was 157% (inactive). In addition, the viability in experiment [6] (at 5 µM, OCI-P5x cells, with rucaparib 20 µM, 100% = cells with rucaparib alone) was 127% (inactive); in experiment [6] (at 5 µM, OCI-P5x cells, without rucaparib), 125% (inactive).

One may read the AC50 as the midpoint of the concentration-response curve, whichever way the signal moves. Broadly, the IC50 is the midpoint of a concentration-inhibition curve. Turning to `O=C(Nc1ccnc(NC(=O)C2CC2)c1)c1c(Cl)cccc1Cl`, the AC50 in experiment [1] was 9.34 µM (active); in experiment [2], 2.63 µM (active). Further, in experiment [7], the IC50 is 7.42 µM (active).

Turning to `N#Cc1cc2cc(CN3CCC(Nc4ncnc5sc(CC(F)(F)F)cc45)CC3)c(O)cc2n1Cc1cn[nH]c1`, the AC50 in experiment [1] is 29.5 µM (active). Moreover, in experiment [7], the IC50 is 20.9 µM (active).

On to `COC(=O)C1=C(C)NC(c2ncc(F)cc2F)=N[C@@H]1c1ccc(F)cc1Cl`, for which the call in experiment [1] and in experiment [7] was inactive.

Turning to `CNC(=O)c1cc(Oc2ccc3nc(N[C@@H]4CCCC[C@H]4O)sc3c2)ccn1`, the molecule was classed as inactive in experiment [1] and in experiment [7].

For the molecule `CNc1ncc2cc(-c3cc(NC(=O)NCCC(C)(C)C)c(F)cc3C)c(C)nc2n1`, the outcome in experiment [1] and in experiment [7] was inactive.

With `COc1cc2c3c(n(CCCN4CCOCC4)c(=O)c2cc1OC)-c1cc2c(cc1C3=O)OCO2`, the AC50 is 0.0417 µM (active) in experiment [1] and 8.33 µM (active) in experiment [2]. For the same molecule, in experiment [7], the result was inactive.

Turning to `O=C(/C=C/c1ccc(Cl)cc1)N1CCC2(CC1)CN(Cc1ccc(Cl)c(Cl)c1)C(=O)O2`, the half-maximal activity concentration (AC50) in experiment [1] was 18.6 µM (active). Further, the molecule was called inactive in experiment [7].

With `COc1ccc(Cl)c(Nc2ncnc3cc(OCC4CCN(C)CC4)c(OC)cc23)c1`, the figures for the AC50 in experiment [1] and in experiment [2] were 3.72 µM (active) and 20.9 µM (active), respectively. Besides, the call in experiment [7] was inactive.

`CC(C)(O)CNc1ncc(-c2ccnc(Nc3ccncc3)n2)c(CC2CC2)n1`: the AC50 in experiment [1] and in experiment [2] was 16.6 µM (active) throughout. In experiment [7], the IC50 is 23.5 µM (active).

As for `Cc1noc2c1-c1ccccc1C(c1ccc(Cl)cc1)=N[C@H]2CC(N)=O`, the result in experiment [1] and in experiment [7] was inactive.

With `CC(=O)C1CCC2C3CCC4=CC(=O)CCC4(C)C3CCC12C` (stereo not given), the result in experiment [1], in experiment [2] and in experiment [7] was inactive.
